Data: PubChem BioAssay (NCI)
This is part of a sample that, as a whole, favours compounds with a hit. Of some 79,000 tested, about 15% had one in any assay. No stated cut-off is given here; in the data, active means growth inhibition above about 70%; inactive means the rest.

Key:
[1] = NCI Yeast Anticancer Drug Screen. Data for the rad50 strain (AID 155);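 further: 0% = growth of vehicle-only cultures of the same strain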; settings: S. cerevisiae rad50 strain growth inhibition; at 50.0 µM; hits give high values
Procedure, shortened: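 Readout: growth inhibition relative to vehicle-treated cultures. Compound exposure was carried out in a genetically defined yeast strain deficient in DNA damage repair.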

[2] = NCI Yeast Anticancer Drug Screen. Data for the mec2-1 strain (AID 157); settings: S. cerevisiae mec2-1 strain, at 50.0 µM, hits give high values
Procedure, shortened: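 Cells of the genetically defined mec2-1 yeast strain are incubated with test compound. Inhibition of growth is calculated against vehicle-treated controls.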

[3] = NCI Yeast Anticancer Drug Screen. Data for the sgs1 mgt1 strain (AID 161);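 further: 0% = growth of cultures given vehicle only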; settings: S. cerevisiae sgs1 mgt1 strain, at 50.0 µM, hits give high values
Procedure, shortened: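 Inhibition of yeast growth, normalised to vehicle-treated controls, is reported for a strain bearing genetic alterations in DNA damage repair.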

[4] = NCI Yeast Anticancer Drug Screen. Data for the cln2 rad14 strain (AID 165);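 further: 0% = growth equal to vehicle treated cultures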; settings: S. cerevisiae cln2 rad14 strain, at 50.0 µM, hits give high values
Procedure, shortened: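 The screen exposed genetically defined yeast (cln2 rad14) to test compounds and scored growth inhibition relative to vehicle-treated controls.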

[5] = NCI Yeast Anticancer Drug Screen. Data for the bub3 strain (AID 167); settings: S. cerevisiae bub3 mutant strain, at 50.0 µM, hits give high values
Procedure, shortened: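 Readout: yeast growth inhibition, expressed relative to vehicle-only wells. The test organism is a mutant strain from a panel with lesions in DNA repair or checkpoint genes.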

[6] = NCI Yeast Anticancer Drug Screen. Data for the mlh1 rad18 strain (AID 175); settings: S. cerevisiae mlh1 rad18 strain growth inhibition; at 50.0 µM; hits give high values
Procedure, shortened: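 Compound-treated yeast growth, normalised to vehicle controls. Strain bears defined DNA repair mutations.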

Measured: growth inhibition

O=C1NC2NC(=O)NC2N1 (stereo unspecified)
inactive: [1] 6.6% | [2] -27.1% | [3] -3% | [4] -9.6% | [5] -2.05% | [6] 10.2%

Nc1cccc2sccc12
inactive: [1] 4.25% | [2] 5.15% | [3] -3.85% | [4] -4.1% | [5] 11.9% | [6] -3.35%

c1ccc2c(c1)CCOC2
inactive: [1] -0.4% | [2] 5.9% | [3] 3.45% | [4] 6.5% | [5] 8.55% | [6] -3.1%

O=C1NC(=O)C(c2ccc(Cl)cc2)(c2cccc(Cl)c2)N1 (stereo unspecified)
inactive: [1] 11.1% | [2] -16.5% | [3] 18.3% | [4] -11.8% | [5] 5.9% | [6] -5.9%

COc1cc2c3c(c1OC)-c1[nH]c4ccccc4c1C1CCCN(CC2)C31 (stereo unspecified)
inactive: [1] -54.9% | [2] -19.9% | [3] -20.4% | [4] -29.9% | [5] -16.4% | [6] -11.7%

NC(=S)NNC(=O)C(Cc1ccccc1)NC(=O)OCc1ccccc1 (stereo unspecified)
inactive: [1] 1.75% | [2] 17.7% | [3] 22.9% | [4] -7.6% | [5] 15.7% | [6] 11.4%

BrC1CCC(OCc2ccccc2)C(OCc2ccccc2)C1 (stereo unspecified)
inactive: [1] -10.8% | [2] 7.25% | [3] 13.8% | [4] 8.85% | [5] 10.7% | [6] -0.95%

CC(O)C(=O)N(CCO)CCO (stereo unspecified)
inactive: [1] -5.4% | [2] -21.9% | [3] -13.4% | [4] -35.8% | [5] 3.5% | [6] 10.3%

ClCCc1ccccc1CC1=NCCc2ccccc21
inactive: [1] 18.6% | [2] -26.4% | [3] -23.7% | [4] 6.3% | [5] -12.8% | [6] 54.8%

CC(C)(C)CC(C(=O)O)[Si](C)(C)C (stereo unspecified)
inactive: [1] -4.55% | [2] 7.1% | [3] -1.65% | [4] -1.25% | [5] 2.9% | [6] -9.7%

CC1=NN(C(=O)CC(=O)Nc2ccccc2Cl)C(=O)C1N=Nc1ccc(C(=O)O)cc1 (stereo unspecified)
inactive: [1] -3.35% | [2] -6.85% | [3] 6.75% | [4] -9.75% | [5] -5.6% | [6] 17.8%

CCCCCCCCCCCCCCCCCC(=O)NC(=O)Nc1ccc(C)cc1
inactive: [1] -3.9% | [2] 17.6% | [3] -10.1% | [4] -17% | [5] -9.65% | [6] 11.2%

[O-][n+]1c(CN2CCCCC2)nc2cccc3c2c1-c1ccccc1-3
inactive: [1] 33.4% | [2] 12.3% | [3] -3.5% | [4] -8.55% | [5] 20.6% | [6] 13.1%

COc1cc(CSCC(=O)O)ccc1O
inactive: [1] 8.95% | [2] 7.15% | [3] 10.3% | [4] -19.4% | [5] -19.6% | [6] -23.8%

O=C1Cc2c(c3ccccc3c3ccccc23)C1
inactive: [1] 20.9% | [2] 7.5% | [3] -4.1% | [4] -41% | [5] 4% | [6] 20.9%

c1ccc2oc(-c3ccc4c(c3)OCO4)nc2c1
inactive: [1] 14.8% | [2] 42.8% | [3] 11.6% | [4] 4.5% | [5] -2.75% | [6] -0.2%

CC(=O)Nc1ccc(S(=O)(=O)N/N=C\CC(C)C)cc1
inactive: [1] -19.4% | [2] -14.2% | [3] -26.2% | [4] -6.95% | [5] -46% | [6] -27.2%

O=S(=O)(O/C(=C(\OS(=O)(=O)C(F)(F)F)c1ccccc1)c1ccccc1)C(F)(F)F
inactive: [1] 6.9% | [2] -20.2% | [3] -21.1% | [4] -4.8% | [5] -2.65% | [6] 10%

CC(C)(O)C(O)(c1ccccc1)c1ccccc1
inactive: [1] 2.65% | [2] 2.75% | [3] 16.7% | [4] 6.5% | [5] 5.95% | [6] 12.8%

Cn1c(=O)c2[nH]c(SC3CCCCC3)nc2n(C)c1=O
inactive: [1] 19.2% | [2] 11.4% | [3] 18.6% | [4] 11.3% | [5] 35.8% | [6] 8.9%

CC(O)C(c1ccc(N(C)C)cc1)c1ccc(N(C)C)cc1 (stereo unspecified)
inactive: [1] -6.25% | [2] 3.1% | [3] 2.35% | [4] -14.6% | [5] 6.05% | [6] 2.45%
